# Entries with a potency or affinity are not part of this list. Active and inactive are the calls of the source.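 How the source made its calls: active means every repeat run showing a signal drop whose fitted half-maximal concentration is at most twice the top tested concentration; inconclusive means repeat runs disagree, or flat partial drop, or poor fit; inactive means the rest.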
# Assay: general mammalian cell viability loss – activator set, cherry-pick, cytotoxicity control for miR-122 modulator project, dose response (AID 720690)
# Conditions: HEK293T viability, CellTiter-Glo luminescence, 48 h; series mostly up to 26 µM
row,SMILES,outcome
1,COc1ccc(CC(NC(C)=O)C(=O)N2CCN(C(=O)N(C(C)C)C(C)C)CC2)cc1 (centres undefined),inactive
2,CCCNC(=O)C[C@@H]1CC[C@@H]2[C@H](COc3ccc(NS(=O)(=O)c4ccccc4C)cc3C(=O)N2C)O1,inactive
3,COc1ccc(CNC(=O)C[C@H]2CC[C@H]3[C@H](COc4ccc(NC(=O)C(C)C)cc4C(=O)N3C)O2)cc1,inactive
4,CCC(=O)N1[C@H](CN(CC)C(=O)c2ccccc2)[C@@H](c2ccccc2)[C@@H]1CO,inactive
5,O=C(c1cccc(F)c1)N1C[C@@H]2[C@H](c3ccccc31)[C@H](CO)N2C(=O)Cc1ccccc1,inactive
6,COCC(=O)N(C)C[C@@H]1[C@@H](c2ccccc2)[C@H](CO)N1C(=O)Cc1ccncc1,inactive
7,COCC(=O)N1[C@@H](CO)[C@@H]2c3ccccc3N(C(=O)c3cccnc3)C[C@@H]21,inactive
8,COCC(=O)N1[C@H](CO)[C@H]2c3ccccc3N(C(=O)c3ccccc3F)C[C@H]21,inactive
9,Cc1ccc(-n2ncc(C(=O)Nc3cc(Cl)ccc3C)c2C2CCNCC2)cc1C,inactive
10,C[C@H]1CN([C@@H](C)CO)S(=O)(=O)c2ccc(C3=CCCC3)cc2O[C@H]1CN(C)Cc1cccnc1,inactive
11,CCCC(NS(=O)(=O)c1ccc(Br)cc1)C(=O)O (centres undefined),inactive
12,Cc1ccc(-c2ccc3c(c2)O[C@H](CN(C)C(=O)CC2CC2)[C@H](C)CN([C@@H](C)CO)S3(=O)=O)cc1,inactive
13,Cc1cc2[nH]c3c4ccccc4nc(C)c3c2cc1C,inactive
14,COc1ccc(C(C#N)Nc2ccc(C)cc2)cc1 (centres undefined),inactive
15,C[C@H](CO)N1C[C@H](C)[C@@H](CN(C)CC2CCCCC2)Oc2c(NS(=O)(=O)c3cccs3)cccc2C1=O,inactive
16,Cc1cc(CN(C)C(=O)c2cc(COc3ccc4ncccc4c3)on2)on1,inactive
17,CC(=O)N(C)C[C@@H]1[C@@H](c2ccccc2)[C@H](CO)N1C(=O)C1CCC1,inactive
18,C[C@H](CO)N1C[C@H](C)[C@@H](CN(C)Cc2ccc(-c3ccccc3)cc2)Oc2ncc(C#CCN(C)C)cc2C1=O,inactive
19,COC(=O)C[C@H]1CC[C@H]2[C@H](COc3ccc(NC(=O)c4cscn4)cc3C(=O)N2C)O1,inactive
20,COc1cccc(NC(=O)N(C)C[C@@H]2Oc3ncc(C#Cc4ccncc4)cc3C(=O)N([C@@H](C)CO)C[C@H]2C)c1,inactive

row,SMILES,outcome
1,COc1cc(NC(=O)c2c(F)c(F)c(F)c(F)c2F)c(OC)cc1Cl,inactive
2,C[C@@H]1CN([C@H](C)CO)S(=O)(=O)c2ccc(C3=CCCCC3)cc2O[C@@H]1CN(C)C(=O)Nc1ccc2c(c1)OCO2,inactive
3,C[C@@H]1CN([C@H](C)CO)S(=O)(=O)c2ccc(-c3ccc(C(=O)N(C)C)cc3)cc2O[C@@H]1CN(C)C(=O)C1CCC1,inactive
4,Cc1nn(C)cc1NC(=O)C[C@@H]1CC[C@@H]2[C@H](COc3ccc(NC(=O)Nc4cccc(Cl)c4)cc3C(=O)N2C)O1,inactive
5,CC(C)C#Cc1ccc2c(c1)O[C@H](CN(C)C(=O)c1ccncc1)[C@H](C)CN([C@@H](C)CO)S2(=O)=O,inactive
6,CNC(=O)C[C@H]1CC[C@H]2[C@@H](COc3ccc(NC(=O)c4cccc(OC)c4)cc3C(=O)N2C)O1,inactive
7,CCNC(=O)C[C@@H]1CC[C@H]2[C@H](COc3ccc(NC(=O)c4ccccc4)cc3C(=O)N2C)O1,inactive
8,CN(C[C@H]1[C@H](c2ccccc2)[C@@H](CO)N1CC1CC1)C(=O)c1cccc(F)c1,inactive
9,Cc1cc2n(n1)C(c1cn(-c3ccccc3)nc1C)Nc1c(C)cccc1-2 (centres undefined),inactive
10,CNc1nc(NCC2CCCCC2)c2sccc2n1,inactive
11,C/C=C/c1ccc([C@H]2[C@@H](CO)N[C@@H]2CN(C(=O)c2ccccc2F)C(C)C)cc1,inactive
12,CC(=O)N1[C@H](CO)[C@@H](c2ccccc2)[C@H]1CN(C)C(=O)CN1CCOCC1,inactive
13,COc1cccc(NC(=O)Nc2ccc3c(c2)C(=O)N(C)C[C@@H](OC)[C@@H](C)CN[C@H](C)CO3)c1,inactive
14,COc1cccc(C(=O)Nc2ccc3c(c2)C(=O)N(C)[C@@H]2CC[C@@H](CC(=O)NCc4ccc(F)cc4)O[C@@H]2CO3)c1,inactive
15,COc1ccc(CN2CCN(Cc3cccn3-c3ncccn3)CC2CCO)c(C)c1C (centres undefined),inactive
16,COc1cccc(CNC(=O)C[C@@H]2CC[C@@H]3[C@H](COc4ccc(NC(C)=O)cc4C(=O)N3C)O2)c1,inactive
17,CC(=O)N1[C@H](CN(C(=O)c2ccc(F)cc2)C(C)C)[C@@H](c2ccccc2)[C@@H]1CO,inactive
18,CC(=O)N(C)C[C@H]1Oc2cc(C#Cc3ccc(F)cc3)ccc2S(=O)(=O)N([C@H](C)CO)C[C@H]1C,inactive
19,C/C=C/c1ccc([C@@H]2[C@@H](CN(C(=O)COC)C(C)C)N(C(C)=O)[C@H]2CO)cc1,inactive

# Source: PubChem BioAssay AID720690 (Broad Institute, 2013)
